Screens as filed in PubChem.
In the library only some 6.1% were active in any assay of this set; here they are far more common.
DRD3 agonist = D3 dopamine receptor (human) agonism; AID 652048; 410,000 compounds, 0.58% hits; D3R DiscoveRx beta-arrestin cells, luminescence, 90 min; P35462; max activation, %; in the data active means max activation above about 30%
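Agonist-mode cell screen: cells plated at 1500/well and incubated overnight at 37 °C, then exposed to library compounds for 90 min at 37 °C. Detection reagent was added for 30–60 min at room temperature, and luminescence was read.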
D1 potentiator = human D1 dopamine receptor positive modulation | HEK293 TREx D1 cells, calcium flux, dopamine EC20 potentiation | AID 504651 | potentiation, % at 10 µM | 360,000 compounds, 0.036% hits; in the data active means potentiation above about 30%
Target sequence (P21728 whole entry, looked up): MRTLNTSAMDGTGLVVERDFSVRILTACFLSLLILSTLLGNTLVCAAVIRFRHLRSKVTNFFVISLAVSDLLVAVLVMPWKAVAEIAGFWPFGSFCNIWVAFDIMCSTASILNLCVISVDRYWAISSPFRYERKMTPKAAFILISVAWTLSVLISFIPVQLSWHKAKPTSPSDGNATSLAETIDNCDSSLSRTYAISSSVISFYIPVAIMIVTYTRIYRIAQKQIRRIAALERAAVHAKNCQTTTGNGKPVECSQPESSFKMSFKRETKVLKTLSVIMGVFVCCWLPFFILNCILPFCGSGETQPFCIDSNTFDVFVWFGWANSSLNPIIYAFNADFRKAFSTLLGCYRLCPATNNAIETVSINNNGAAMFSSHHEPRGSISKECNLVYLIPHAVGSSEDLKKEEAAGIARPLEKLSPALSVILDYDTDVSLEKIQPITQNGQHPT
D1 agonist = agonists of human D1 dopamine receptor | P21728 | HEK293 T-REx D1 cells, calcium flux, agonist mode | activation, % at 2 µM | 360,000 compounds, 1% hits | AID 504660; in the data active means activation above about 30%
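Inducible HEK293 T-REx D1 cells, force-coupled to calcium signalling, were plated at 4000 cells/well with tetracycline and held overnight at 30 C. After no-wash calcium dye loading, compound-evoked calcium rise over 180 s flagged agonists.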
D3 antag = D3 dopamine receptor (human) antagonism. P35462. D3R cells, DiscoveRx beta-arrestin luminescence, antagonist mode; stronger effect = lower value. max response, negative = inhibition, %. 360,000 compounds, 2.5% hits. AID 652054; in the data active means max response below about -50%; inconclusive means no clear call, values can overlap the other calls
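Cells expressing the human receptor were seeded at 1500 cells/well, incubated overnight at 37 degrees C in 5% CO2, then exposed to library compounds with dopamine controls for 90 minutes at 37 degrees C before luminescent detection.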
D1 antagonist = human D1 dopamine receptor antagonism. HEK293 TREx D1 cells, calcium flux, dopamine EC80; stronger effect = lower value. activity change, negative = inhibition, % at 10 µM. 360,000 compounds, 3.2% hits; in the data active means activity change below about -30%
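Cells carrying a force-coupled, tetracycline-inducible human D1 receptor report calcium flux. Each well gets a 10 s baseline, compound with 180 s monitoring, then an EC80 dopamine stimulus with a second 180 s kinetic read.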
Numbers stand for hits; 0 = inactive; ? = inconclusive; - = no result shown; ! = a repeat was not active.

SMILES | DRD3 agonist | D1 potentiator | D1 agonist | D3 antag | D1 antagonist
CC(C)C[C@H](CN)CC(=O)O | 0 | - | - | - | -
Cc1ccc(NC(=O)CN2C(=O)CN=C(c3ccccc3)c3ccccc32)c(C)c1 | 0 | 0 | 0 | - | 0
COc1ccccc1CN1CCCC(C(=O)c2ccccc2OC)C1 (stereo not drawn) | 0 | 0 | 0 | -59.4 | 0
CCCCNC(C)Cc1ccccc1 (stereo not drawn) | 0 | - | - | -51 | -
N#Cc1cc2c(nc1SCC(=O)Nc1ccc(C(F)(F)F)cc1)C1CCN2CC1 | 0 | 0 | 0 | - | 0
C1=C(c2ccccc2)CCNC1 | 0 | 0 | 0 | -52 | 0
OC(c1ccccc1)(c1ccccc1)C1CN2CCC1CC2 (stereo not drawn) | 0 | 0 | 0 | -70 | 0
C[C@@H]1[C@@H]2Cc3ccc(O)cc3[C@@]1(C)CCN2CCc1ccccc1 | 0 | - | - | - | -
NC(=O)c1ccc(OCCC(O)N2CC=C(c3ccc(F)cc3)CC2)cc1 (stereo not drawn) | 0 | 0 | 0 | -57 | 0
CC(N)Cc1cn(Cc2ccccc2)c2ccccc12 (stereo not drawn) | 0 | 0 | 46.9 | 0 | 0
COc1ccccc1OCC(=O)N1CCN(Cc2ccc3c(c2)OCO3)CC1 | 0 | 0 | 0 | 0 | 0
Fc1ccc(CCNCc2ccc(Br)cc2)cc1 | 0 | 0 | 33 | -56 | 0
CC(N)Cc1ccccc1Sc1ccc(O)cc1 (stereo not drawn) | - | 0 | 0 | - | 0
CCCN(CCC)C1CCc2ccc(O)cc2C1 (stereo not drawn) | 122 | 0 | 0 | - | -61
CC1CCC(C(C)C)C(OC(=O)c2ccccc2N)C1 (stereo not drawn) | 0 | - | - | - | -
C[C@@H]1[C@H]2Cc3ccc(O)cc3[C@]1(C)CCN2C | 0 | - | - | - | -
CC(=O)c1cn(Cc2ccc(F)cc2)c2ccccc12 | 0 | 0 | 0 | ? | 0
CN1/C(=C\C=C\C2=[N+](C)c3ccc4ccccc4c3C2(C)C)C(C)(C)c2ccccc21 | - | 0 | 0 | - | 0
CC(Cc1ccccc1Sc1ccc(O)cc1)N(C)C (stereo not drawn) | 0 | 0 | 0 | -51.8 | -48.5
COc1ccc(CN2CCN(Cc3ccccc3)CC2)c(OC)c1 | 0 | 0 | 0 | -113 | 0
COc1ccc(CNCCc2c[nH]c3ccccc23)c(OC)c1C | 0 | 0 | 0 | -71 | 0
COC(=O)C1=C(c2ccccc2OCc2ccccc2)C[C@@H]2CC[C@H]1N2C | 0 | - | - | 0 | -
c1cc2c(c(NC3=NCCN3)c1)CCCC2 | 0 | - | - | - | -
O=C1CN=C(c2ccccc2)c2cc(Cl)ccc2N1CC1CC1 | 0 | - | - | - | -
COC(=O)C1=C(c2cccc(OCc3ccccc3)c2)C[C@@H]2CC[C@H]1N2C(=O)NCc1ccc(OC)cc1 | 0 | 41.1 | 0 | -67.7 | 0
SMILES | DRD3 agonist | D1 potentiator | D1 agonist | D3 antag | D1 antagonist
COc1cc(C)c(CNCCc2c[nH]c3ccccc23)cc1C | 0 | 0 | 0 | 0 | 0
COC(=O)C1=C(c2cccc3c2S(=O)(=O)c2ccccc2-3)C[C@@H]2CC[C@H]1N2C(=O)N1CCc2cc(OC)c(OC)cc2C1 | 0 | 0 | 0 | 0 | -48
CC(Cc1ccccc1)[n+]1cc(/N=C(\[O-])Nc2ccccc2)on1 (stereo not drawn) | 0 | 0 | 0 | -54 | -
[S]=[Sb](=[S])[S][Sb](=[S])=[S] | 0 | - | - | - | -
Cc1ccccc1CN1C(=O)C(C)N=C(c2ccccc2)c2ccccc21 (stereo not drawn) | 0 | 0 | 0 | - | 0
CCOC(=O)C(O)(c1ccc(NC(=S)NC(=O)c2ccc(Cl)cc2Cl)cc1)C(F)(F)F (stereo not drawn) | 0 | 0 | 44 | ? | 0
Fc1ccc2c(c1)nnn2C1CCN(Cc2c(Cl)cccc2Cl)CC1 | 0 | 0 | 0 | 0 | 0
c1ccc(C2(N3CCCCC3)CCCCC2)cc1 | 0 | - | - | 0 | -
CC(Cc1cccs1)NCc1ccccc1 (stereo not drawn) | 0 | 0 | 0 | 0 | 0
Cc1ccsc1C(=O)C1CCCN(Cc2cccc(OCCO)c2)C1 (stereo not drawn) | 0 | 0 | 0 | ? | 0
COc1ccc(CN(CCc2c[nH]c3ccccc23)Cc2ccc(OC)cc2)cc1 | 0 | - | - | -50 | -
CCOc1ccccc1CN1CCCC(C(=O)c2cc(F)ccc2F)C1 (stereo not drawn) | 0 | 0 | 0 | -71.8 | 0
O=C1NC(=O)C(CCc2ccncc2)(Cc2cccc(Cl)c2Cl)C(=O)N1c1ccc(Br)cc1 (stereo not drawn) | 0 | 0 | 0 | 0 | -75.7
Fc1cccc(CN2CCN(c3ccc(Cl)cc3)CC2)c1 | 0 | 0 | 0 | -72 | 0
CCOC(=O)NC(C)(C)Cc1ccc(Cl)cc1 | 0 | - | - | - | -
C=CC[C@]1(O)CC[C@H]2[C@@H]3CCC4=CC(=O)CCC4=C3C=C[C@@]21C | 0 | - | - | - | -
COc1cccc(OC)c1CN1CCCC(C(=O)c2cccc(Cl)c2)C1 (stereo not drawn) | 0 | 0 | 0 | -78.1 | 0
CC(Cc1ccc(O)cc1)NCC(O)c1cc(O)cc(O)c1 (stereo not drawn) | - | - | - | - | -31
COc1ccc(CN2CCN(C(=O)Cc3ccccc3)CC2)c(OC)c1 | 0 | 0 | 0 | 0 | 0
CNC(C)Cc1ccc2c(c1)OCO2 (stereo not drawn) | 0 | - | - | - | -
CCC(C)N1CCN(C(=O)Cc2ccccc2)CC1 (stereo not drawn) | 0 | 0 | 0 | -65 | 0
FC(F)(F)c1cccc(N2CCNCC2)c1 | - | 0 | 0 | - | -31.9
CCOc1ccc(CN2CCCC(C(=O)c3ccccc3OC)C2)cc1 (stereo not drawn) | 0 | 0 | 0 | -81.3 | 0
COC(=O)C1=C(c2cccc3c2S(=O)(=O)c2ccccc2-3)C[C@@H]2CC[C@H]1N2C(=O)N1CCOCC1 | 0 | 0 | 0 | 0 | 0
O=C(Cc1ccccc1)N1CCN(CCCc2ccccc2)CC1 | 0 | 0 | 0 | 0 | 0
SMILES | DRD3 agonist | D1 potentiator | D1 agonist | D3 antag | D1 antagonist
O.O.O.O=C([O-])C(O)C(O)C(=O)[O-].O=C([O-])C(O)C(O)C(=O)[O-].[K+].[K+].[Sb].[Sb] (stereo not drawn) | 0 | - | - | - | -
Clc1ccc(COC(Cn2ccnc2)c2ccc(Cl)cc2Cl)c(Cl)c1 (stereo not drawn) | 47! | 0 | 0 | 0 | -48
CC(N)Cc1ccc2c(c1)OCO2 (stereo not drawn) | 0 | - | - | - | -
O=C1C(=O)c2ccccc2-c2ccccc21 | 0 | 0 | 0 | -67.2 | 0
Cc1ccccc1Cn1cccc(C(=O)Nc2cc(Cl)ccc2C#N)c1=O | 0 | 0 | 0 | - | 0
COc1cc(CN2CCCC(C(=O)c3sccc3C)C2)cc(OC)c1O (stereo not drawn) | 0 | 0 | 0 | 0 | 0
CSc1ncc(CN2CCCC(C(=O)c3ccccc3SC)C2)cn1 (stereo not drawn) | 0 | 0 | 0 | 0 | 0
CNc1ccc2oc(C[C@H]3O[C@@]4(CC[C@H]3C)O[C@H]([C@H](C)C(=O)c3ccc[nH]3)[C@H](C)C[C@H]4C)nc2c1C(=O)O | 0 | 0 | 418.5 | ? | -44.9
